These results are taken from PubChem BioAssay (EPA / NIEHS).

Calls of active or inactive are those of the source. How the source made its calls: active means hit-call score of the fitted dose curve at least 0.9, where 1 is the maximum; inactive means score below 0.9.

Chain of E-selectin (Homo sapiens) (P16581 whole entry, looked up): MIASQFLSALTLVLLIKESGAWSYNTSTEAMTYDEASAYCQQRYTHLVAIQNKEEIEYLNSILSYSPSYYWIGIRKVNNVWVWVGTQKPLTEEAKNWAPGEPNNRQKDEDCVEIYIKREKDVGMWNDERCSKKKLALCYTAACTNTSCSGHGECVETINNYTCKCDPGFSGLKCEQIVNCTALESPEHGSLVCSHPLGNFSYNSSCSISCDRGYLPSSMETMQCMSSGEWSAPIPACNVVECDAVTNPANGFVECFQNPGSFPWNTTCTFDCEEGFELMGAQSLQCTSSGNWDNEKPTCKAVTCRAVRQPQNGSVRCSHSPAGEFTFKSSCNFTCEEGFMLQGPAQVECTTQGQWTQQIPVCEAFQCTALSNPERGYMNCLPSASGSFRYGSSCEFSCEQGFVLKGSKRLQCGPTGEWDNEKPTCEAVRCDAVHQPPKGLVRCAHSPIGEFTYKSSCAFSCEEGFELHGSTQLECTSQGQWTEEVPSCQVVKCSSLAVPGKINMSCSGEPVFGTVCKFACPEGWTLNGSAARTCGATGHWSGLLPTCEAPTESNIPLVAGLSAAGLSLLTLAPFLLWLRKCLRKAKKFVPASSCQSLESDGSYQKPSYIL

Read-out in this assay: E-selectin (Homo sapiens) (UniProt P16581)
The experiment in a line: BSK_SAg_Eselectin: BioMAP Diversity Plus: SAg Assay for Eselectin Biomarker Activity (AID 2283091). Particulars: primary human HUVEC with PBMC; actives raise or lower the signal. In outline:
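Cell-surface E-selectin is read by ELISA at 24 h in the SAg co-culture of HUVEC and PBMC. Curves are fitted in both directions relative to DMSO. Parallel SRB total-protein staining tracks overt toxicity.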
As to `CCCCCCCCC(CO)CCCCCC` (configuration not stated), the result was inactive.

For the molecule `Oc1c(Cl)cc(Cl)c(Cl)c1Cl`, the half-maximal activity concentration (AC50) – broadly, the concentration at which the activity in the assay is half-maximal – is 20 µM (active).

Regarding `CCOC(=O)C1=NN(c2ccc(Cl)cc2Cl)C(C)(C(=O)OCC)C1` (configuration not stated), the outcome was inactive.

As to `c1ccc2sc(SSN3CCOCC3)nc2c1`, the result was inactive.

For the molecule `CCOC(=O)/C=C\C(=O)OCC`, the concentration at half-maximal activity (AC50) is 20 µM (active).

Turning to `Cc1ccc([N+](=O)[O-])cc1N`, the half-maximal activity concentration (AC50) is 5.91 µM (active).

`CC(c1cc(C(C)(C)C)cc(C(C)(C)C)c1O)c1cc(C(C)(C)C)cc(C(C)(C)C)c1O`: the result was inactive.

Take `CCCCCCCCCCCC(=O)N(C)CC(=O)O`: the result was inactive.

As to `C=CC(=O)NC(C)(C)C`, the outcome was inactive.

Take `C=CC(=O)OCCCCCCOC(=O)C=C`: the concentration at half-maximal activity (AC50) was 5.55 µM (active).

Turning to `CC=C(C)C(C)=O`, the outcome was inactive.

With `CCN1CN(CC)CN(CC)C1`, the outcome was inactive.

As for `Fc1ccc(Br)cc1`, the result was inactive.

For the molecule `C=C(C)C(=O)OCCCCCCCCCCCC`, the result was inactive.

In the case of `CCCCCC1=CCCC1=O`, the outcome was inactive.

`O=C(Cl)c1c(Cl)c(Cl)c(C(=O)Cl)c(Cl)c1Cl`: the outcome was inactive.

For the molecule `C=CCCCCCCCCC=O`, the outcome was inactive.

In the case of `Oc1ccccc1Cc1ccccc1O`, the outcome was inactive.

As for `COc1ccc(C(=O)c2ccccc2)c(O)c1`, the outcome was inactive.

For the molecule `CC(C)[N+](C)(CCOC(=O)C1c2ccccc2Oc2ccccc21)C(C)C`, the result was inactive.

Take `O=C1CCCCCCCCCCC1`: the outcome was inactive.

For `CCCCCCCO`, the outcome was inactive.

As for `CCCCCCOC(=O)CCCCC(=O)OCCCCCC`, the result was inactive.

For `CCc1cccc(C)c1N(C(=O)CS(=O)(=O)O)C(C)COC` (configuration not stated), the outcome was inactive.

Consider `Oc1ccc(/C=C/c2cc(O)cc(O)c2)cc1`, for which the result was inactive.

Turning to `Clc1cc(Cl)c(Cl)c(Cl)c1Cl`, the outcome was inactive.

With `CCCC(C)C(=O)OCC` (configuration not stated), the outcome was inactive.
